MazEF act: activators of E. coli MazEF toxin-antitoxin RNase. FAM/BHQ RNA-DNA oligo cleavage fluorescence, 5 h. P0AE70. 350,000 tested, 0.32% active. activation, % at 20 µM; in the data active = activation above about 50%
Target sequence (P0AE70 whole entry, looked up): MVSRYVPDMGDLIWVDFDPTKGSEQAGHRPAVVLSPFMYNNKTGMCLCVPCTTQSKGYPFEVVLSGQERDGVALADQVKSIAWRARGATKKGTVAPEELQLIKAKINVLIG
BoNT-A LC inh2: blocks Botulinum neurotoxin A light chain protease; multiplex microsphere protease substrate cleavage, flow cytometry; AID 588499; inhibition, % at 10 µM; 360,000 tested, 0.17% active; note: plate controls were buffer without enzyme for full effect and enzyme alone for no effect
BoNT F protease: inhibitors of Botulinum neurotoxin F light chain protease | AID 588497 | 360,000 tested, 0.22% active | Multiplex microsphere protease cleavage assay, flow cytometry | inhibition, % at 10 µM; in the data active = inhibition above about 35%, passing the limit was not always enough; inconclusive = no clear call, values can overlap the other calls; note: plate controls were buffer without enzyme for full effect and enzyme alone for no effect
BH1578 lux ind: inducers of Vibrio cholerae quorum light production without autoinducers. AID 588436. activation, % at 18.7 µM. V. cholerae BH1578 lux reporter, luminescence, 6 h. 350,000 tested, 0.16% active; in the data active = activation mostly above about 9.7%, no sharp cut-off; inconclusive = no clear call, values can overlap the other calls; inactive = mostly below about 3.7%
Anthrax LF prot: anthrax lethal factor protease inhibition; inhibition, % at 10 µM; 360,000 tested, 0.12% active; multiplex microsphere protease cleavage assay, LF; AID 588501; P15917; note: plate controls were buffer without enzyme for full effect and enzyme alone for no effect
Autofluor counter: counter-screen for toxin protease inhibitors: compound fluorescence. AID 624483. 360,000 tested, 3.1% active. fluorescence intensity (test concentration not listed). compound autofluorescence counterscreen, microsphere flow cytometry; active compounds read high; in the data active = fluorescence intensity above about 16000; inconclusive = no clear call, values can overlap the other calls
Active calls of the source: *; i = inactive; ? = inconclusive; . = no result shown. An excerpt weighted towards active compounds, which were near 3.9% of everything screened. Cut-off read from the data, not from the text of the source, unless noted: active = inhibition above about 30%; inconclusive = no clear call, values can overlap the other calls; inactive = below that.

SMILES | MazEF act | BoNT-A LC inh2 | BoNT F protease | BH1578 lux ind | Anthrax LF prot | Autofluor counter
CCN1C(=O)c2ccccc2S(=O)(=O)c2ccc(C(=O)NCCOC)cc21 | 3 | 2 | 61* | i | 10 | 2966
Cc1cccn2c(=O)c3cc(C#N)c(=O)n(-c4c(C)n(C)n(-c5ccccc5)c4=O)c3nc12 | -6 | 1 | 3 | -11 | 19 | 8824
Cc1cccc(NC(=O)c2sc3nc(-c4ccc(F)cc4)cn3c2C)n1 | -56 | ? | 1 | i | -1 | 19776*
CNc1sc(C(=O)c2cccs2)c(N)c1-c1nc2ccccc2s1 | 9 | 6 | -38 | i | 11 | 2925
COc1ccccc1NC(=O)C1=C(C)Nc2ncnn2C1c1ccccc1C (centres undefined) | -8 | . | . | 0 | . | .
CCN(CC)C(=O)CSc1nc2c(sc(=S)n2-c2ccccc2)c(=O)n1Cc1ccco1 | 5 | 2 | 6 | i | -3 | 21125*
COCCN1C(=O)CCC1(C)c1nnnn1Cc1ccccc1 (centres undefined) | . | 0 | -1 | . | 7 | 5713
Cc1ccc(NC(=O)/C(C#N)=C(\N)C(Cl)(Cl)Cl)nc1 | 165* | -2 | -4 | -1 | 1 | 8853
COc1ccccc1COCC(O)CNCC1(N2CCCCC2)CCCCC1 (centres undefined) | 16 | 0 | 1 | -3 | -5 | 22309*
Cc1ccc2nc(N3C(=O)C(O)=C(C(=O)c4cc5ccccc5o4)C3c3cccs3)sc2c1 (centres undefined) | 80* | 2 | 25 | i | 0 | 6363
OC(CCCCN1CCCCC1)c1ccccc1 (centres undefined) | -15 | ? | 3 | 2 | -2 | 22737*
O=C(Nc1ccccc1F)NC1CCN(Cc2nnnn2Cc2ccc(F)cc2)CC1 | 0 | 0 | -2 | i | 1 | 23538*
Cc1nn(-c2ccccc2)c2c1C(c1ccco1)C(C#N)=C(N)O2 (centres undefined) | 2 | ? | -1 | -3 | -7 | 23537*
COCc1n[nH]c(=S)n1-c1cccc2ccccc12 | 2 | 2 | 5 | i | 3 | 23066*
COc1ccc(NC(=O)C2CCCCN2S(=O)(=O)c2ccc(F)cc2)c(OC)c1 (centres undefined) | -2 | -1 | -8 | i | -1 | 17466*
N[C@H]1CONC1=O | 8 | . | . | . | . | .
O=c1[nH]c(SCc2ccc(Cl)cc2)nc2c1CCC2 | 2 | 0 | ? | 8 | -2 | 4262
COc1ccc(OC)c(/C=N/NC(=O)C(=O)N2CCCCCC2)c1 | 2 | -2 | -3 | 0 | 1 | 6311
CCCCCCCCN1C(=O)[C@H](CC(=O)NCc2ccc(C)o2)C[C@@]2(C(=O)OC)CCCCC=C12 | . | 1 | 5 | . | 0 | 5530
CCCCN(C(=O)c1cc(=O)[nH]c2ccccc12)c1c(N)n(CCCC)c(=O)[nH]c1=O | -3 | -3 | -2 | i | 0 | 5064
COC(=O)[C@@H]1CCCN1C(=O)CCc1nnc(C2CCCCC2)o1 | 13 | 0 | 3 | 0 | -7 | 4838
COc1cc(CNCCO)ccc1OCC(=O)Nc1ccc(Br)cc1 | 1 | 2 | -3 | i | -1 | 22933*
CC(OC(=O)CNC(=O)c1ccc2ccccc2c1)C(=O)NC1CCCCC1C (centres undefined) | 7 | 2 | -4 | 0 | 0 | 5653
CCn1c(COc2cccc(OC)c2)nnc1SCC(=O)Nc1cc(OC)ccc1OC | 3 | -2 | -4 | i | -10 | 23149*
CC(=O)Nc1ccccc1OCC(O)CS(=O)(=O)c1ccc(C(F)(F)F)cn1 (centres undefined) | 0 | 0 | 9 | -2 | 4 | 3032
SMILES | MazEF act | BoNT-A LC inh2 | BoNT F protease | BH1578 lux ind | Anthrax LF prot | Autofluor counter
CCCCCC1CC(/C(C)=N/NC(N)=O)OC1=O (centres undefined) | 5 | 0 | 0 | . | 2 | 3290
Cc1ccc2nc(SCc3ccc([N+](=O)[O-])cc3)nc(C)c2c1 | 12 | ? | 0 | i | 0 | 23313*
COCc1nnc(NC(=O)c2ccc(NC(=O)C(C)C)cc2)s1 | 8 | -2 | -3 | i | -2 | 23228*
CCCCOC(=O)CCCN1C(=O)/C(=C2\SC(=S)N(CCCC(=O)OCCCC)C2=O)SC1=S | -3 | 65* | 21 | i | 45* | 4596
CCC(=O)Nc1nc(CC(=O)Nc2ccccc2OC)cs1 | -4 | 0 | 10 | i | 3 | 4517
CCn1c(SCC(=O)Nc2cc(C)on2)nnc1-c1cccnc1 | 1 | -1 | -2 | -1 | -2 | 20847*
Cc1cc(Nc2ccccc2C(=O)O)nc2nc3ccccc3c(=O)n12 | 6 | -1 | -4 | -12 | -15 | 16916*
CC(=O)Nc1ccc2c(c1)ncn2-c1ccccc1 | 7 | 0 | 6 | i | 14 | 4327

Screening data deposited in PubChem BioAssay by several laboratories.
